# About 64,000 (15%) of roughly 420,000 compounds were called active. Another 27% or so got no clear call; they are omitted. Calls follow the shape of the dose curve; as a rule, active = well fitted inhibition curve with a large enough effect; inconclusive = small, poorly fitted or top-dose-only effect; inactive = flat fitted curve, though single readings scatter. Not all results are given here. A call without a number means that no potency is given here.
# Test: qHTS for Inhibitors of human tyrosyl-DNA phosphodiesterase 1 (TDP1): qHTS in cells in absence of CPT; also: nearly all actives have a fitted effect of over 55% in size
# Details: DT40 Tdp1-/- hTDP1 cells, no CPT, ATP luminescence, 48 h; activity change, negative = growth inhibition: at 46.2 µM (top of the series)
# In short: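 Compound effects on proliferation are scored in DT40 Tdp1-/-;hTDP1 cells in the absence of CPT. ATP levels (CellTiter-Glo luminescence) are recorded after a ≥48 hr, 37 °C incubation.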
# Potency is read from the fitted curve at half-maximal effect.
row,SMILES,Potency
1,COc1c(C(=O)N2CCCC2)ccc2ccccc12,inactive
2,COC(=O)CCCC1=CC2=CC(=O)C(C)(OC(=O)c3cccs3)C(=O)C2=CN1c1cccc(C#N)c1 (configuration not stated),inactive
3,COc1ccc(CCNC(=O)Cn2c(=O)n(-c3ccccc3)c(=O)c3c(C)c(C)sc32)cc1OC,inactive
4,Cc1cc(C)c(C(=O)CSc2nc(C)cc(=O)[nH]2)c(C)c1,inactive
5,Cc1cc(C(=O)COc2ccccc2[N+](=O)[O-])c(C)n1-c1cccc(S(=O)(=O)N2CCOCC2)c1,23.1 µM (active)
6,Cn1nccc1C(=O)NC1CCCc2c1cnn2-c1ccc(F)cc1F (configuration not stated),1.64 µM (active)
7,Cc1cc(=O)n2nc(N3CCCC(C(=O)NCCC4=CCCCC4)C3)sc2n1 (configuration not stated),inactive
8,COc1ccccc1NC(=O)COC(=O)Cc1ccc(S(=O)(=O)N2CCCCC2)s1,inactive
9,O=c1c(-c2ccc(Cl)cc2)[n+]([O-])c2ccccc2n1OCc1nc2ccccc2[nH]1,inactive
10,CCOc1cccc(SCc2noc(C(=O)NC(C)C)c2C(=O)O)c1,inactive
11,Cc1ccc(CCNC(=O)c2nnc(Cc3cccc(F)c3)o2)cc1,inactive
12,COCCn1cnnc1SCC(=O)Nc1cccc(S(=O)(=O)N2CCCCC2)c1,inactive
13,CC(=O)CCS(=O)(=O)c1ccc(C)c(C)c1,29.1 µM (active)
14,Cc1cc(C(=O)OCC(=O)NCc2ccco2)c(C)n1-c1ccccc1,2.06 µM (active)
15,COc1cccc(OC)c1C(=O)Nc1ccc2c(c1)n(C)c(=O)n2C,inactive
16,CC1(C)OC(=O)C(=CNC(CO)C(=O)O)C(=O)O1 (configuration not stated),inactive
17,NC(=O)c1ccccc1N(Cc1ccccc1)S(=O)(=O)c1ccccc1,inactive
18,COc1ccccc1CNc1ncnc2ccc(-c3c(C)noc3C)cc12,11.6 µM (active)
19,O=C(CN1CCCSc2ccccc21)N1CCN(S(=O)(=O)c2ccccc2)CC1,inactive
20,COc1ccc(-n2c(CNC(=O)c3cc(C(F)(F)F)ccc3Cl)nnc2SC)cc1,inactive
21,CNC(=O)C(NC(=O)c1ccccc1)=C(C)C,inactive
22,O=C(N/N=C/c1ccccn1)c1ccc(S(=O)(=O)N2CCCCCC2)cc1,inactive
23,CC(Sc1nnc(-c2cccs2)n1C1CC1)C(=O)NCC1CCCO1 (configuration not stated),inactive
24,CCN(C(=O)Nc1cccc2ccccc12)c1ccccc1,20.6 µM (active)
25,O=C(CN1CCN(c2ccccc2F)CC1)c1ccc2c(c1)OCO2,inactive
26,O=C(O)CCCCOn1ccnc1,inactive

row,SMILES,Potency
1,Cc1ccc(-c2nc(C)sc2CC(=O)O)cc1,inactive
2,O=C(O)[C@@H]1CCCN1c1ncnc2sc3c(c12)CCC3,inactive
3,CN(C)C(=O)[C@@H]1C[C@@H](Sc2nc3ccccc3[nH]2)CN1Cc1ccc(Cl)cc1,inactive
4,CC(=O)Nc1ccc(C(=O)NNC(=O)CCCCC(=O)NNC(=O)c2ccc(NC(C)=O)cc2)cc1,inactive
5,O=C1CC(Cc2ccccc2)C(=O)N1c1ccc(Cl)cn1 (configuration not stated),inactive
6,CC1CC(C)CN(C(=O)C2CC(=O)N(c3ccc(F)cc3)C2)C1 (configuration not stated),inactive
7,CCOc1ccc(NS(=O)(=O)c2ccc(Cl)c(C(=O)N(C)Cc3cccnc3)c2)cc1,inactive
8,CCOC(=O)c1c(-c2ccc(-c3ccccc3)cc2)csc1NC(=O)CCC(=O)O,inactive
9,COc1ccc(NC(=O)N2CCCC2C(=O)NCc2ccccc2Cl)cc1 (configuration not stated),inactive
10,COC(=O)Cc1c(C)c2ccc(OCC(=O)NCc3ccc4c(c3)OCO4)cc2oc1=O,inactive
11,CC(=O)Nc1ccccc1OC(=O)N1CCOCC1,inactive
12,O=C(NC(=O)c1ccccc1)Nc1ccccc1O,inactive
13,COc1ccc(S(=O)(=O)NCC(=O)NCc2cc(=O)n(C)c(=O)n2C)cc1F,inactive
14,Nc1cccc(OCCCCCOc2cccc(N)c2)c1,16.4 µM (active)
15,O=C(COC(=O)CN1C(=O)C2CCCCC2C1=O)Nc1ccc(F)c(F)c1F (configuration not stated),inactive
16,C=CC[C@@H](Cc1ccc(F)cc1)C(=O)OC[C@H]1CCCN1C(=O)[C@H](CC=C)CC(=O)N(CCO)Cc1ccccc1,18.4 µM (active)
17,Cc1ccc(S(=O)(=O)N(C)C)cc1NC(=O)C(C)OC(=O)c1ccc2ccccc2n1 (configuration not stated),inactive
18,CC(C)C[C@@H](CO)N1CCN(Cc2ccc(O)cc2)CCC1=O,inactive
19,CC/C(C)=N/Nc1nc2sc3c(c2c(=O)[nH]1)CC(C)(C)OC3,inactive
20,O=C(CO/N=C/c1ccccc1OC(F)F)NC1CCCC1,inactive
21,Cc1ccc(NC(=O)COC(=O)C2CC2)cc1S(=O)(=O)N1CCOCC1,inactive
22,O=S(=O)(c1cnccc1N1CCN(/N=C/c2ccc(Br)cc2)CC1)N1CCCCC1,18.4 µM (active)
23,Cc1ccc(CNC(=O)COc2ccc(S(=O)(=O)NC(C)C)cc2)cc1,inactive
24,COCC(=O)N1CCc2ccc(NC(=O)c3ccccc3Cl)cc2C1,inactive
25,Cc1nnc(SCC(=O)N2CCc3ccccc32)n1-c1ccccc1,inactive
26,CC(C)N(C(=O)COC(=O)c1ccccc1C(=O)N1CCN(c2ccc(F)cc2)CC1)C(C)C,inactive

# — PubChem BioAssay AID686978 (National Center for Advancing Translational Sciences (NCATS), 2013)
